# Structures can show the parent of a compound that is named as a salt.
# Assays:
# Assay in all cases: Euclidean distance of Cell Painting phenotypic profile (signed KS, 77 features) to DMSO centroid (dimensionless distance); 5 or 10 uM (library dependent); higher = stronger phenotypic change vs DMSO (phenoactivity)
# Conditions in all cases: 48 h
# 786-O = test system: 786-O
# Procedure, shortened: (§1)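 Five cancer lines and a healthy fibroblast line received library compounds at 10 or 5 uM (library-dependent, 0.1% DMSO final) for 48 h. Stained cells were imaged confocally at 20X (9 fields/well). Harmony extracted 77 features, each scored as a signed Kolmogorov-Smirnov statistic against same-plate vehicle wells. Profiles were plate-position corrected, correlation-weighted and replicate-averaged at the top dose. Phenoactivity is the Euclidean distance from each profile to the median vehicle profile.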
# A549 = test system: A549
# Procedure, shortened: as §1
# DU145 = test system: DU145
# Procedure, shortened: as §1
# FB = test system: FB
# Procedure, shortened: as §1
# HEPG2 = test system: HEPG2
# Procedure, shortened: as §1
# OVCAR4 = test system: OVCAR4
# Procedure, shortened: as §1
SMILES,Euclidean distance (786-O),Euclidean distance (A549),Euclidean distance (DU145),Euclidean distance (FB),Euclidean distance (HEPG2),Euclidean distance (OVCAR4)
CCC(=O)OCC(=O)[C@@]1(OC(=O)CC)[C@@H](C)C[C@H]2[C@@H]3CCC4=CC(=O)C=C[C@]4(C)[C@@]3(Cl)[C@@H](O)C[C@@]21C [Beclomethasone dipropionate],1.09,2.14,2.46,1.95,0.575,1.8
N#CC1(c2ccc(NC(=O)c3cccnc3NCc3ccncc3)cc2)CCCC1 [Apatinib],0.955,1.12,0.92,2.3,1.34,0.799
Clc1cccc(Cl)c1NC1=NCCN1 [Clonidine HCl],1.05,1.46,1.32,1.16,0.83,1.24
CC1=CC(=O)c2ccccc2C1=O [Menadione],1.12,0.782,0.587,1.16,0.759,2.12
CCN(CC)CCOC(=O)c1ccc(N)cc1Cl [Chloroprocaine HCl],0.962,0.947,0.943,0.861,0.503,1.07
CN1CCCC(n2nc(Cc3ccc(Cl)cc3)c3ccccc3c2=O)CC1 (stereo unspecified) [Azelastine HCl],1.09,0.991,0.881,2.15,1.14,0.789
Nc1nc(NC2CC2)c2ncn([C@H]3C=C[C@@H](CO)C3)c2n1 [Abacavir],1.46,0.752,1.02,1.21,0.494,1.25
CCCCCCc1ccc(O)cc1O [Hexylresorcinol],1.35,0.943,0.978,0.936,1.32,1.16
CN1CCCN=C1/C=C/c1cccc(O)c1 [Oxantel Pamoate],0.869,0.907,0.598,0.7,0.882,0.824
CSc1nc2cc(Cl)c(Oc3cccc(Cl)c3Cl)cc2[nH]1 [Triclabendazole],1.55,0.638,1.65,1.07,1.43,0.772
C[C@@H](O)[C@H]1C(=O)N2C(C(=O)O)=C(SCCNC=N)C[C@H]12 [Imipenem],0.957,1.45,0.986,0.737,0.883,0.789
COCC(=O)Nc1c(I)c(C(=O)NCC(O)CO)c(I)c(C(=O)N(C)CC(O)CO)c1I (stereo unspecified) [Iopromide],1.53,0.999,0.749,1.04,0.445,1.07
CC(=O)Nc1ccc(OC(=O)c2ccccc2OC(C)=O)cc1 [Benorylate],1.08,1.08,1.31,1.41,0.561,1.13
CC1(C)S[C@@H]2[C@H](NC(=O)[C@H](N)c3ccccc3)C(=O)N2[C@H]1C(=O)OCOC(=O)[C@@H]1N2C(=O)C[C@H]2S(=O)(=O)C1(C)C [Sultamicillin Tosylate],1.06,1.18,0.926,1.01,0.775,0.992
Cc1noc(NS(=O)(=O)c2ccc(N)cc2)c1C [Sulfisoxazole],1.32,0.853,1.02,0.984,0.555,1.26
Nc1cc(F)ccc1NC(=O)/C=C/c1cnn(C/C=C/c2ccccc2)c1,1.54,1.02,0.877,2.44,1.27,0.895
CC1CCN(CC[C@H]2CCCN2S(=O)(=O)c2cccc(O)c2)CC1,0.546,0.904,0.705,1.11,1.48,0.827
CCCCNc1ccc(C(=O)OCCOCCOCCOCCOCCOCCOCCOCCOCCOC)cc1 [Benzonatate],1.17,1.09,0.781,1.36,0.687,1.37

SMILES,Euclidean distance (786-O),Euclidean distance (A549),Euclidean distance (DU145),Euclidean distance (FB),Euclidean distance (HEPG2),Euclidean distance (OVCAR4)
Nc1ccc2ncnc(NCCc3ccc(Oc4ccccc4)cc3)c2c1,1.67,1.95,1.06,1.68,3.12,0.755
CC1CNc2c(cccc2S(=O)(=O)N[C@@H](CCCNC(=N)N)C(=O)N2CC[C@@H](C)C[C@@H]2C(=O)O)C1 (stereo partly specified) [Argatroban],0.618,0.352,0.62,0.896,0.99,0.903
C=CC(=O)Nc1cc(Nc2nccc(-c3cn(C)c4ccccc34)n2)c(OC)cc1N(C)CCN(C)C [Osimertinib mesylate],4.85,4.05,2.93,5.59,5.06,4.46
CC(C)(C#N)c1ccc(N2C(=O)OCc3cnc4ccc(-c5cnc6ccccc6c5)cc4c32)cc1,3.92,2.98,0.959,0.992,0.996,4.19
Cc1cnc(C(=O)O)c[n+]1[O-] [Acipimox],1.86,0.99,0.959,0.682,1.59,0.964
CCOC(N)=O [Urethane],1.2,0.492,0.675,0.718,0.46,1.46
CCOc1nc2cccc(C(=O)O)c2n1Cc1ccc(-c2ccccc2-c2noc(=O)[nH]2)cc1 [Azilsartan],0.834,0.784,0.835,0.563,0.88,0.784
N=C(N)NCCC[C@H](N)C(=O)O [L-arginine],1.03,0.798,1.21,0.843,0.876,0.97
CNC(=C[N+](=O)[O-])NCCSCc1csc(CN(C)C)n1 [Nizatidine],1.68,1.53,2.02,0.759,1.7,1.18
CCCCN1CCCC[C@H]1C(=O)Nc1c(C)cccc1C [Levobupivacaine HCl],1.01,1.33,0.6,0.871,0.852,1.49
C/C(=C\C(=O)OCCCCCCCCC(=O)O)C[C@@H]1OC[C@H](C[C@@H]2O[C@H]2[C@@H](C)[C@H](C)O)[C@@H](O)[C@H]1O [Mupirocin calcium],1.28,0.948,1.83,0.82,0.518,1.26
COc1cc(NS(=O)(=O)c2ccc(N)cc2)ncn1 [Sulfamonomethoxine],0.83,0.926,0.778,0.916,0.669,1.12
CO[C@H]1O[C@@H]2O[C@@]3(C)CC[C@H]4[C@H](C)CC[C@@H]([C@H]1C)[C@@]24OO3 [Artemether],1.43,1.11,0.712,1.28,0.672,1.26
N#CC(c1ccc(Cl)cc1)c1c(Cl)cc(-n2ncc(=O)[nH]c2=O)cc1Cl (stereo unspecified) [Diclazuril],1.07,1.53,0.762,1.53,2.11,1.22
O=c1cc(N2CCOCC2)oc2c1ccc1ccccc12,0.913,1.57,1.41,3.23,1.42,4.01
Oc1cc(O)cc(/C=C/c2ccc(O)c(O)c2)c1 [Piceatannol],0.759,1.05,0.992,1.3,2.04,0.83
C[C@H](NC(=O)C(=O)Nc1ccccc1C(C)(C)C)C(=O)N[C@@H](CC(=O)O)C(=O)COc1c(F)c(F)cc(F)c1F [Emricasan],1.44,0.567,0.769,0.936,0.32,0.99
Nc1nc(/C(=C/CC(=O)O)C(=O)N[C@@H]2C(=O)N3C(C(=O)O)=CCS[C@H]23)cs1 [Ceftibuten dihydrate],1.22,0.568,1.24,1.2,1.17,0.987
